Our source for the growth values is PubChem BioAssay (NCI).

Among the test systems are SR leukemia; RPMI-8226 leukemia; OVCAR-8 ovarian; OVCAR-5 ovarian; OVCAR-4 ovarian; SK-OV-3 ovarian; IGROV1 ovarian; OVCAR-3 ovarian; HS 578T breast; NCI/ADR-RES ovarian.
What all share (assay): NCI-60 one-dose screen, 48 h (100 = growth as untreated, 0 = no growth, -100 = all killed)
Common to all, as to details: 10 µM unless noted

Structures are written as SMILES. About 83,000 compounds went through this panel and 20% of them were active in at least one assay; those are over-represented in the sample as a whole.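 The test compound was applied at a single concentration to cells in 96-well plates for 48 hours, and percent growth was recorded.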 Values without a mark were called inactive. Activity calls are given as the source filed them. How the source made its calls: active means growth percent below 10; inactive means the rest.

Regarding `Cc1cc(N)c2cc(NC(=O)/C=C\c3ccccc3Cl)ccc2n1`, the growth in the assay with SR leukemia is 7.11% (active); in the assay with RPMI-8226 leukemia, -70.9% (active); with OVCAR-8 ovarian, -41.9% (active); in the assay on OVCAR-5 ovarian, -95.4% (active); in the assay on OVCAR-4 ovarian, -64.1% (active); in the assay with SK-OV-3 ovarian, -96.4% (active). Further, the growth is -67.5% (active) in the assay on IGROV1 ovarian, -90.2% (active) with OVCAR-3 ovarian, -72.3% (active) with HS 578T breast and 48.9% in the assay on NCI/ADR-RES ovarian.
`COc1cc(C(=O)n2nc(N3CCN(C)CC3)c3cc(N)ccc32)cc(OC)c1OC`: the growth in the assay with SR leukemia is 13.3%; in the assay on RPMI-8226 leukemia, 33.3%; in the assay with OVCAR-8 ovarian, 30.3%; in the assay with OVCAR-5 ovarian, 50.4%; with OVCAR-4 ovarian it was 49.7%; in the assay on SK-OV-3 ovarian it was 28.1%. For the same compound, the growth was 32.5% in the assay with IGROV1 ovarian, 4.26% (active) with OVCAR-3 ovarian, 44.5% in the assay on HS 578T breast and 67.9% in the assay with NCI/ADR-RES ovarian.
For `CCC(=C(c1ccc(OCCN2CCCC2)cc1)c1ccc(OCCN2CCCC2)cc1)c1ccc(Cl)cc1`, the growth was -40.5% (active) in the assay with SR leukemia; -44.1% (active) in the assay on RPMI-8226 leukemia; -7.08% (active) with OVCAR-8 ovarian; 19.5% in the assay with OVCAR-5 ovarian; -43.4% (active) in the assay with OVCAR-4 ovarian; 84.8% in the assay on SK-OV-3 ovarian. In addition, the growth with IGROV1 ovarian was -20.2% (active); with OVCAR-3 ovarian, -57.6% (active); with HS 578T breast, -47.4% (active); in the assay with NCI/ADR-RES ovarian, 10.5%.
Take `CO[C@H]1/C=C(/C)CCC[C@H](C)[C@H](O)[C@@H](C)C(=O)C(C)(C)[C@@H](O)CC(=O)O[C@@H]1/C(C)=C/c1csc(C)n1`: the growth in the assay on SR leukemia was 19.6%; with RPMI-8226 leukemia it was 14.2%; with OVCAR-8 ovarian, 26.7%; in the assay on OVCAR-5 ovarian, 34.6%; in the assay on OVCAR-4 ovarian it was 63.7%; in the assay with SK-OV-3 ovarian it was 5.27% (active). The growth in the assay with IGROV1 ovarian is 12.8%; with OVCAR-3 ovarian it was -49.9% (active); with HS 578T breast, -21.3% (active); in the assay on NCI/ADR-RES ovarian, -36.7% (active).
Turning to `O=C(N/N=C/c1ccc(F)cc1)c1ccc(C(F)(F)F)nc1Nc1cccc(C(F)(F)F)c1`, the growth with SR leukemia is -30.5% (active); in the assay on RPMI-8226 leukemia, -49.8% (active); in the assay with OVCAR-8 ovarian it was 9.33% (active); in the assay with OVCAR-5 ovarian, -7.78% (active); in the assay with OVCAR-4 ovarian, -6.96% (active); in the assay on SK-OV-3 ovarian, -7.48% (active). Also, the growth in the assay with IGROV1 ovarian was -19.6% (active); with OVCAR-3 ovarian, -7.4% (active); in the assay with HS 578T breast, -5.72% (active); in the assay on NCI/ADR-RES ovarian, -22.9% (active).
As to `C=C(C)[C@@H]1CC[C@]2(C(=O)NCCNCCN)CC[C@]3(C)[C@H](CC[C@@H]4[C@@]5(C)C/C(=C/c6ccncc6)C(=O)C(C)(C)[C@@H]5CC[C@]43C)[C@@H]12`, the growth was 95.4% in the assay on SR leukemia; 90.5% in the assay on RPMI-8226 leukemia; 101% with OVCAR-8 ovarian; 103% with OVCAR-5 ovarian; 89.9% in the assay with OVCAR-4 ovarian; 109% in the assay on SK-OV-3 ovarian. Moreover, the growth in the assay with IGROV1 ovarian was 87.6%; in the assay on OVCAR-3 ovarian, 97.9%; with HS 578T breast, 86.7%; in the assay on NCI/ADR-RES ovarian, 101%.
Consider `C=CCn1c(SCC(=O)Nc2ccc(C(=O)/C=C/c3ccc(Cl)cc3)cc2)nnc1-c1cc(-c2ccc(S(N)(=O)=O)cc2)nc2ccccc12`, for which the growth with SR leukemia was 79.5%; in the assay with RPMI-8226 leukemia, 5.47% (active); in the assay on OVCAR-8 ovarian, 55.5%; in the assay with OVCAR-5 ovarian, 96.7%; with OVCAR-4 ovarian, 90.2%; in the assay with SK-OV-3 ovarian, 93.7%. Also, the growth in the assay on IGROV1 ovarian was 87.7%; with OVCAR-3 ovarian it was 82.8%; with HS 578T breast it was 98.2%; with NCI/ADR-RES ovarian, 100%.
With `Brc1ccc2[nH]cc(-c3nonc3-c3c[nH]c4ccccc34)c2c1`, the growth in the assay with SR leukemia is 28.1%; with RPMI-8226 leukemia it was 48.7%; in the assay with OVCAR-8 ovarian, 47%; with OVCAR-5 ovarian, 48.9%; in the assay with OVCAR-4 ovarian it was 46.1%; with SK-OV-3 ovarian, 60.5%. Further, the growth with IGROV1 ovarian was 43.6%; with OVCAR-3 ovarian it was 45.4%; with HS 578T breast, 52.8%; in the assay on NCI/ADR-RES ovarian, 42.6%.
With `O=C(Cn1cc(CN2CCCCCC2)nn1)Nc1ccc2c(ccn2Cc2ccccc2)c1`, the growth in the assay on SR leukemia was 36.8%; in the assay on RPMI-8226 leukemia, 64.3%; in the assay on OVCAR-8 ovarian it was 98.4%; in the assay on OVCAR-5 ovarian it was 105%; in the assay on OVCAR-4 ovarian, 87%; in the assay on SK-OV-3 ovarian, 82.7%. Further, the growth in the assay on IGROV1 ovarian was 94%; in the assay with OVCAR-3 ovarian, 95.7%; in the assay with HS 578T breast it was 88.5%; with NCI/ADR-RES ovarian, 102%.
In the case of `C[C@H](NC(=O)[C@@H](C)N)[C@H](Oc1ccc2c(cnn2-c2ccc(F)cc2)c1)c1ccc2c(c1)OCCO2`, the growth was -41.9% (active) in the assay on SR leukemia; 20.7% with RPMI-8226 leukemia; 57.8% in the assay with OVCAR-8 ovarian; 64.7% in the assay with OVCAR-5 ovarian; 60.7% in the assay on OVCAR-4 ovarian; 49.2% with SK-OV-3 ovarian. Moreover, the growth in the assay on IGROV1 ovarian is 40.9%; in the assay with OVCAR-3 ovarian, 55.8%; in the assay on HS 578T breast it was 64.8%; with NCI/ADR-RES ovarian, 57.6%.
`COc1ccc(C(=O)Nc2cccc(C3CC(=O)c4c(cc(OC)c(OC)c4OC)O3)c2)cc1` (stereo not given): the growth was 13.3% with SR leukemia; 11.2% in the assay with RPMI-8226 leukemia; 17.7% with OVCAR-8 ovarian; 46% with OVCAR-5 ovarian; 43.5% in the assay with OVCAR-4 ovarian; 20.6% in the assay on SK-OV-3 ovarian. The growth in the assay with IGROV1 ovarian is 36%; in the assay on OVCAR-3 ovarian it was 1.51% (active); in the assay with HS 578T breast it was 5.72% (active); with NCI/ADR-RES ovarian, 8.74% (active).
As for `Cc1cnc(C(=O)NNc2nc3sc4c(c3c(=O)n2C)C(C)CCC4)cn1` (stereo not given), the growth is 12.2% with SR leukemia; 9.06% (active) in the assay with RPMI-8226 leukemia; 5.29% (active) with OVCAR-8 ovarian; 2.46% (active) in the assay with OVCAR-5 ovarian; -14.7% (active) in the assay on OVCAR-4 ovarian; 11.9% with SK-OV-3 ovarian. In addition, the growth with IGROV1 ovarian is -18.6% (active); with OVCAR-3 ovarian, -2.78% (active); with HS 578T breast it was 34.2%; in the assay with NCI/ADR-RES ovarian it was 1.29% (active).
In the case of `COc1ccc2c3c([nH]c2c1)C(=O)c1nc(C)ccc1C3=O`, the growth with SR leukemia is 37.4%; with RPMI-8226 leukemia, 45.4%; with OVCAR-8 ovarian, 48.5%; with OVCAR-5 ovarian it was 85%; in the assay on OVCAR-4 ovarian, 25.7%; in the assay on SK-OV-3 ovarian, 76.3%. The growth in the assay with IGROV1 ovarian was 28.8%; in the assay with OVCAR-3 ovarian, -13.9% (active); in the assay on HS 578T breast, 84.9%; in the assay on NCI/ADR-RES ovarian, 44.3%.
